Values joined by “and” are separate entries in the source; they are usually repeats but may differ in a detail not shown here. Identical values can stand only once. Inconclusive results are not listed. Unmarked numbers belong to inactive results. Active and inactive are the calls of the source. Calls come from the whole dose curve; as a rule, active = well fitted cell-killing curve with a large enough effect; inconclusive = small, poorly fitted or top-dose-only effect; inactive = no such curve, though single readings can be large or run the other way.
Test: qHTS of pediatric cancer cell lines to identify multiple opportunities for drug repurposing: Primary screen for SJ-GBM2 cells (AID 1347091)
Conditions: SJ-GBM2 viability, CellTiter-Glo luminescence, 48 h; series mostly up to 46 µM; activity change, negative = cytotoxic: at the top concentration
Description: Drug repurposing or repositioning has been offered as a strategy for drug development in oncology programs. This approach has special potential for childhood cancers and other rare or orphan diseases, where the expected return on new drug development has been a disincentive to pharmaceuticals.
In this project we exploit the poly-pharmacology of drugs to discover new indications via phenotypic screening of a panel of 19 well-characterized cell lines derived from solid tumors seen in children and adolescents. The goal is to identify approved drugs with previously unrecognized anticancer properties that has the potential to reveal new mechanisms and biological processes involved in carcinogenesis or drug resistance. We employed a titration-based paradigm (quantitative high-throughput screening or qHTS), where all compounds were tested at multiple concentrations for their effect on cell viability. Concentration-response curves (CRCs) were derived directly from the primary screen, and both potency and efficacy values were used to identify compounds with robust bioactivity profiles. We screened the NIH Chemical Genomics Center (NCGC) Pharmaceutical Collection (NPC) and Mechanism Interrogation Plate (MIPE) small molecule collections of approved and investigational compounds against these cell lines; and measured metabolically active cells after 48 hours of compound treatment as a proxy for cell viability.
Assay Submitter: Nathalia J. Martinez, National Center for Advancing Translational Sciences, National Institutes of Health, Rockville, MD, USA; email: natalia.martinez@nih.gov
[1] Shen, M et al. Quantitative high-throughput phenotypic screening of pediatric cancer cell lines identifies multiple opportunities for drug repurposing. Oncotarget 2017 Dec 19;9(4):4758-4772. PMID 29435139.
The cells were obtained from University of North Carolina (UNC), Pediatric Preclinical Testing Program (PPT), and Coriell Institute (CI).
qHTS cell viability assay:
Cells were assayed in growth media at a density of 500-1,000 cells/well. Five microliters of cells were dispensed into 1,536-well, white, solid-bottom, TC-treated plates (Greiner Bio One) using a multidrop dispenser and incubated at 37 degrees C, 5% CO2, under a humidified atmosphere for 5 hours. Twenty-three nanoliters of compounds and controls (neutral control DMSO or positive control bortezomib at final concentration of 2.3 µM) were subsequently transferred by Kalypsys pintool. For primary screens, the MIPE collection was tested at 11-point dilutions (final concentrations range from 0.78 nM to 46 µM) and the NPC collection at 8-point dilutions (final concentrations range from 0.59 nM to 46 µM). Compounds tested in follow-up screens were assayed at 11-point dilutions. Cells were incubated for 48 hours, followed by addition of 3 uL of CellTiter-Glo (Promega). After a 15 min incubation at room temperature, samples were analyzed for luminescence intensity using a ViewLux High-throughput CCD imager equipped with clear filters.
Potency is the fitted concentration of half-maximal effect.

| Structure (SMILES) | Potency | activity change, negative = cytotoxic |
| --- | --- | --- |
| O=C(NCc1ccncc1)C12C[C@H]3C[C@@H](C1)CC(c1ccc(Cl)cc1)(C3)C2 | 20.9 µM (active) |  |
| CC(C)C(=O)Nc1ncc(-c2cc(C(F)F)nn2-c2c(Cl)cccc2Cl)s1 | 20.9 µM (active) |  |
| NC(=O)c1cccc(-c2cc(Nc3ccc(OC(F)(F)F)cc3)ncn2)c1 |  | -18.3% |
| COc1ccc2c(Oc3ccc(NC(=O)c4c(C)n(CC(C)(C)O)n(-c5ccccc5)c4=O)nc3)ccnc2c1 | 0.469 µM (active) |  |
| C[C@]12CC[C@@H]3c4ccc(O)cc4C[C@@H](CCCCCCCCCS(=O)CCCC(F)(F)C(F)(F)F)[C@H]3[C@H]1CC[C@H]2O (stereo not given in full) |  | 0.702% |
| CC(C)(C)c1cc(C(=O)O)c(NC(=O)Nc2ccc3[nH]ncc3c2)s1 |  | -0.651% |
| COc1ccc2cc(-c3nc(-c4ccc(S(C)=O)cc4)[nH]c3-c3ccncc3)ccc2c1 (stereo not given) | 14.8 µM (active) |  |
| O=c1cc(-c2cccc3c2Sc2ccccc2S3)oc(N2CCOCC2)c1 |  | 13% |
| C[C@H](NC(=O)c1sccc1OCc1ccc(Cl)cc1)c1ccccc1 |  | -18.2% |
| C[N+](C)(C)CC(=O)O |  | 24.1% |
| COc1cc2ncnc(Nc3ccc(F)c(Cl)c3)c2cc1OCCCN1CCOCC1 | 1.71 µM (active) and 8.41 µM (active) |  |
| O=C1NC(=O)C(=Cc2ccc3nccnc3c2)S1 | 8.12 µM (active) |  |
| CC(C)NCC(O)COc1cccc2[nH]ccc12 (stereo not given) |  | -11.4% |
| CC(C)=CC[C@@H](O)C1=CC(=O)c2c(O)ccc(O)c2C1=O | 1.05 µM (active) |  |
| CC1CCC(C(=O)N(c2cc(C#CC(C)(C)C)sc2C(=O)O)C2CCC(O)CC2)CC1 (stereo not given) |  | -5.28% |
| O=C(O)C(O)Cc1ccc(O)c(O)c1 (stereo not given) |  | -20% |
| C[C@H]1[C@H](NC(=O)C(=NOC(C)(C)C(=O)O)c2csc(N)n2)C(=O)N1S(=O)(=O)O |  | 20.4% |
| CC(C)(C(=O)NCC(F)(F)C(F)(F)F)C(=O)N[C@@H]1C(=O)Nc2ccccc2-c2ccccc21 | 1.05 µM (active) |  |
| CCCNC(=O)NS(=O)(=O)c1ccc(Cl)cc1 |  | 21.5% |
| COc1ccc(-c2coc3cc(O)cc(O)c3c2=O)cc1 |  | 23.8% |

| Structure (SMILES) | Potency | activity change, negative = cytotoxic |
| --- | --- | --- |
| O=C(OCC#CCSc1nnc(-c2cccc3ccccc23)o1)c1cc2ccccc2s1 |  | -3.36% |
| CO[C@H]1C=CC=C(C)C(=O)NC2=CC(=O)C(NCCN(C)C)=C(C[C@@H](C)C[C@H](OC)[C@@H](O)[C@@H](C)C=C(C)[C@@H]1OC(N)=O)C2=O | 0.0526 µM (active) |  |
| COc1ccc(-n2c(C)c([N+](=O)[O-])c3ccc(O)cc32)cc1 |  | -25% |
| C[C@H](NC(=O)C(=O)Nc1ccccc1C(C)(C)C)C(=O)N[C@@H](CC(=O)O)C(=O)COc1c(F)c(F)cc(F)c1F |  | 41.4% |
| CN(C)CCC(c1ccccc1)c1ccccn1 (stereo not given) |  | 33.1% |
| CC1(C)S[C@H]2[C@H](NC(=O)[C@@H](N)c3ccc(O)cc3)C(=O)N2[C@@H]1C(=O)O | 16.6 µM (active) |  |
| O=C1NC(=O)C(=Cc2ccc(-c3ccc(F)cc3)o2)S1 |  | -0.793% |
| O=C(NC1CCOCC1)c1ccc(-c2cc(-c3cn[nH]c3-c3ccccn3)ccn2)cc1 |  | 31.4% |
| CCOC(=O)C1=C(N)Oc2ccc(Br)cc2C1C(C#N)C(=O)OCC (stereo not given) | 7.43 µM (active) |  |
| O=C(O)Cc1cccc2ccccc12 | inactive |  |
| COc1ccc2cccc(CCNC(C)=O)c2c1 |  | 12.8% |
| Cc1ccc(/C=N/NC(=O)c2ccccc2Oc2ccccc2)o1 | 20.9 µM (active) |  |
| CC(C)(C)OC(=O)N[C@H]1CCCCCC=C[C@@H]2C[C@@]2(C(=O)NS(=O)(=O)C2CC2)NC(=O)[C@@H]2C[C@@H](OC(=O)N3Cc4cccc(F)c4C3)CN2C1=O |  | 10.6% |
| OC[C@H]1O[C@@H](Oc2cc(O)cc(C=Cc3ccc(O)cc3)c2)[C@H](O)[C@@H](O)[C@H]1O |  | 8.79% |
| CN(C)c1cc(NC(=O)CNC(C)(C)C)c(O)c2c1C[C@@H]1C[C@H]3[C@H](N(C)C)C(=O)C(C(N)=O)=C(O)[C@@]3(O)C(=O)C1=C2O |  | 32.9% |
| Nc1ncnc2c1ncn2[C@@H]1O[C@@H](CO)[C@H](O)[C@H]1O |  | 11.1% |
| COc1cc2ncnc(-n3nc(-c4ccccn4)nc3N)c2cc1OC | 14.8 µM (active) |  |
| CC(=Cc1ccccc1)C=C1SC(=S)N(CC(=O)O)C1=O |  | -4.22% |
| CC(=O)c1ccc(S(=O)(=O)NC(=O)NC2CCCCC2)cc1 |  | 11% |
| C[N+](C)(C)CCCCCC[N+](C)(C)C |  | 18.4% |
